SMILES strings stand for the structures. Records with an inconclusive call do not appear. Activity calls are given as the source filed them. Calls follow the shape of the dose curve; as a rule, active = well fitted cell-killing curve with a large enough effect; inconclusive = small, poorly fitted or top-dose-only effect, or effect the other way; inactive = no such curve, though single readings can be large or run the other way.
Potency is read from the fitted curve at half-maximal effect.

The nature of the test: Quantitative High-Throughput drug screen in 47 multiple myeloma cell lines against the NCATS MIPE library collection: KMS12PE_JCRB cell viability assay (AID 1918972). Also: nearly all actives have a fitted effect of over 30% in size. Particulars: KMS12PE myeloma viability, CellTiter-Glo ATP, 48 h; series mostly up to 45.8 µM. From the text:
PI: Beverly A. Mock Ph.D.
Laboratory of Cancer Biology and Genetics,
Center for Cancer Research, National Cancer Institute,
National Institute of Health, Bethesda, Maryland
Drug resistance and disease progression are common in multiple myeloma (MM) patients, underscoring the need for new therapeutic combinations. […] We hypothesized that effective combinations would reduce MYC expression and enhance p16 activity. […] These preclinical data identify potentially useful drug combinations for evaluation in drug-resistant MM and reveal potential mechanisms of combined drug sensitivity.
Described herein is the primary MIPE qHTS used to cherrypick compounds. Validated compounds were then further tested for potential synergistic activiy.
[1] Peat TJ, Gaikwad SM, Dubois W, Gyabaah-Kessie N, Zhang S, Gorjifard S, Phyo Z, Andres M, Hughitt VK, Simpson RM, Miller MA, Girvin AT, Taylor A, Williams D, D'Antonio N, Zhang Y, Rajagopalan A, Flietner E, Wilson K, Zhang X, Shinn P, Klumpp-Thomas C, McKnight C, Itkin Z, Chen L, Kazandijian D, Zhang J, Michalowski AM, Simmons JK, Keats J, Thomas CJ, Mock BA. Drug combinations identified by high-throughput screening promote cell cycle transition and upregulate Smad pathways in myeloma. Cancer Lett. 2023 Aug 1;568:216284. doi: 10.1016/j.canlet.2023.216284. Epub 2023 Jun 24. PMID: 37356470; PMCID: PMC10408729.
SEQUENCE No. (e.g., 1, 2, 3, etc.); […] (e.g., Cells, Incubation, Reagent, etc.); VALUE and DESCRIPTION.
1; Cells; 5 uL; white, solid bottom 1536-well Greiner assay plate.
2; Compounds; 23 nL; Kalypsis pin tool (Wako USA) equipped with a 1536-well pin head to transfer to the assay plates.
3; Incubation; 48 hours; 37C incubation.
4; Reagent;5uL; CellTiter Glo (Promega).
5; Detector; 425V; Luminescence; Viewlux PerkinElmer.
NOTES (numbers refer to Sequence numbers above)
1. The cell-based screening methods employed in this study were like those previously published. Briefly, the corresponding myeloma cell lines were screened in 1,536-well plates with 500 cells, 5-uL per well for inhibition of cell viability (assessed by measuring ATP levels with CellTiterGlo).
2. NCATS MIPE 4.0 library of approved and investigational drugs were added using the Kalypsis pin tool. Wells treated with DMSO only for 100% viability and media only wells for 0% viability were used as controls.
3. The assay plates were covered and incubated for 48 hours in a 37C, 5% CO2 incubator with controlled humidity.
4. After 48 hours, CellTilter-GloTM luminescent substrate mix (Promega) reagent was added to the assay plate and plates we incubated for 5 min at room temperature.
5. Signal was measured as median relative luminescence units on a ViewLux (PerkinElmer) multiplate reader.
[1] Heske CM, Davis MI, Baumgart JT, Wilson K, Gormally MV, Chen L, Zhang X, Ceribelli M, Duveau DY, Guha R, Ferrer M, Arnaldez FI, Ji J, Tran HL, Zhang Y, Mendoza A, Helman LJ, Thomas CJ. Matrix Screen Identifies Synergistic Combination of PARP Inhibitors and Nicotinamide Phosphoribosyltransferase (NAMPT) Inhibitors in Ewing Sarcoma. Clin Cancer Res. 2017 Dec 1;23(23):7301-7311. doi: 10.1158/1078-0432.CCR-17-1121. Epub 2017 Sep 12. PMID: 28899971; PMCID: PMC6636827.
(In general: Cellular ATP, detected with luciferase, serves as a proxy for viable cell number.)
Consider `O=C1CC[C@@]2(O)[C@H]3Cc4ccc(O)c5c4[C@@]2(CCN3CC2CC2)[C@H]1O5`, for which the Potency result is “inactive”.
As for `Cn1cc(C2=C(c3cn(C4CCN(Cc5ccccn5)CC4)c4ccccc34)C(=O)NC2=O)c2ccccc21`, the Potency was 2.35 µM (active).
`CC(C)CC(N(C)C)C1(c2ccc(Cl)cc2)CCC1` (stereo not given): the Potency entry is “inactive”.
As to `CN(C)CCc1ccc(O)cc1`, the Potency result is “inactive”.
Next, `O=C(O)C(=O)c1cn(Cc2ccccc2)c2ccc(-c3ccc(OC(F)(F)F)cc3)cc12`: 7.43 µM (active).
The same measure for `C[C@@H]1[C@@H](CC(C[C@H]2O[C@@H]3O[C@]4(C)CC[C@@H]5[C@H](C)CC[C@@H]([C@H]2C)[C@@]35OO4)C[S+](=O)([O-])c2ccc(COC(=O)N(C)C)cc2)O[C@@H]2O[C@]3(C)CC[C@H]4[C@H](C)CC[C@@H]1[C@@]24OO3` (stereo not given in full): 0.0833 µM (active).
Take `C[C@@H]1O[C@@H](O[C@H]2C[C@@H](O)[C@]3(CO)[C@H]4[C@H](O)C[C@]5(C)[C@@H](C6=CC(=O)OC6)CC[C@]5(O)[C@@H]4CC[C@]3(O)C2)[C@H](O)[C@H](O)[C@H]1O`: the Potency was 0.0105 µM (active).
With `C#CCN(C)[C@H](C)Cc1ccccc1`, the Potency entry is “inactive”.
For `CN(C)[C@@H]1C(=O)C(C(N)=O)=C(O)[C@@]2(O)C(=O)C3=C(O)c4c(O)cccc4[C@@](C)(O)[C@H]3C[C@@H]12`, the Potency entry was “inactive”.
Take `COC[C@H]1OC(=O)c2coc3c2[C@@]1(C)C1=C(C3=O)C2CCC(=O)[C@@]2(C)C[C@H]1OC(C)=O` (stereo not given in full): the Potency was 16.6 µM (active).
Next, `NCC1(CC(=O)O)CCCCC1`: “inactive”; `N[C@@H](Cc1ccc(N(CCCl)CCCl)cc1)C(=O)O`: 16.6 µM (active); `CN(C)CCN(C)CCc1ccc(Cl)c(Cl)c1`: 23.5 µM (active).
Take `Cn1c(CCCC(=O)O)nc2cc(N(CCCl)CCCl)ccc21`: the Potency result was “inactive”.
Consider `CN1CCN(C(=O)O[C@H]2c3nccnc3C(=O)N2c2ccc(Cl)cn2)CC1`, for which the Potency result is “inactive”.
Regarding `CCCC(C)(COC(N)=O)COC(=O)NC(C)C` (stereo not given), the Potency result was “inactive”.
In the case of `Cc1sc2c(c1C)C(c1ccc(Cl)cc1)=N[C@@H](CC(=O)OC(C)(C)C)c1nnc(C)n1-2`, the Potency was 0.0296 µM (active).
For `C[C@@H]1[C@@H](C(=O)C[C@H]2O[C@@H]3O[C@]4(C)CC[C@@H]5[C@H](C)CC[C@@H]([C@H]2C)[C@@]35OO4)O[C@@H]2O[C@]3(C)CC[C@H]4[C@H](C)CC[C@@H]1[C@@]24OO3`, the Potency is 0.0833 µM (active).
In the case of `CC1=C2C[C@@H]3[C@@H](CC=C4C[C@@H](O)CC[C@@]43C)[C@@H]2CC[C@]12O[C@H]1C[C@H](C)CN[C@H]1[C@H]2C`, the Potency entry is “inactive”.
The same measure for `Cc1cc(SCc2sc(-c3ccc(C(F)(F)F)c(F)c3)nc2C)ccc1OCC(=O)O`: 18.7 µM (active); for `CNCC(O)c1ccc(O)cc1` (stereo not given): “inactive”.
With `Cc1cccc(C)c1NC(=O)CN1CCCC1=O`, the Potency entry was “inactive”.
For `O=c1[nH]c2ccccc2n1CCCN1CCC(n2c(=O)[nH]c3cc(Cl)ccc32)CC1`, the Potency was 18.7 µM (active).
Next, `CNC(=O)N1N=C(c2ccc(N)cc2)c2cc3c(cc2CC1C)OCO3` (stereo not given): 2.35 µM (active); `CC(O)(CS(=O)(=O)c1ccc(F)cc1)C(=O)Nc1ccc(C#N)c(C(F)(F)F)c1` (stereo not given): 1.66 µM (active).
